Structures are written as SMILES. Counter-ions that a name gives are not always drawn. ± gives the standard deviation of the averaged measurements. Whole data set: some 3,200 compounds, median “nuclei count (viability) relative to DMSO” near 99, cut for the lowest 2% near 16. Only a selection was taken, and the lowest values are over-represented in it overall.

The test concerns U2OS. Put plainly: nuclei count (viability) relative to DMSO (% of DMSO); higher = more viable cells. The settings on record: 10 µM; 24 h. Here is the method:
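Primary image-based screen in U2OS cells: compounds at 10 uM for 24 h, then a 1 h o-propargyl-puromycin (OPP) pulse, click labelling, and high-throughput microscopy. Mean cytoplasmic OPP intensity and nuclei count were normalised to DMSO wells within each plate (DMSO = 100) and averaged over triplicate plates.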
Compound `O=C1CC[C@@]2(O)[C@H]3Cc4ccc(O)c5c4[C@@]2(CCN3CC2CC2)[C@H]1O5` [Naltrexone hydrochloride dihydrate] gave a nuclei count of 105. For `O=C1/C(=C/c2ccccc2)C[C@@]2(O)[C@H]3Cc4ccc(O)c5c4[C@@]2(CCN3CC2CC2)[C@H]1O5` [BNTX maleate] the value was 3.38; for `Oc1ccc2c3c1O[C@H]1c4[nH]c5c(c4C[C@@]4(O)[C@@H](C2)N(CC2CC2)CC[C@]314)C[C@@]1(O)[C@H]2Cc3ccc(O)c4c3[C@@]1(CCN2CC1CC1)[C@H]5O4` [nor-Binaltorphimine dihydrochloride], 99.1; for `C[C@@H]1CC[C@@]2(OC1)O[C@H]1C[C@H]3[C@@H]4CC=C5C[C@@H](O[C@@H]6O[C@H](CO)[C@@H](O[C@@H]7O[C@@H](C)[C@H](O)[C@@H](O)[C@H]7O)[C@H](O)[C@H]6O[C@@H]6O[C@@H](C)[C@H](O)[C@@H](O)[C@H]6O)CC[C@]5(C)[C@H]4CC[C@]3(C)[C@H]1[C@@H]2C` [Dioscin (Collettiside III)], 9.01. `CCN(CC)CCO[C@H]1CC[C@@]2(C)C(=CC[C@@H]3[C@@H]2CC[C@]2(C)C(=O)CC[C@@H]32)C1` showed a nuclei count of 97. For `CC(=O)O[C@H]1CC[C@@]2(C)C(=CC[C@@H]3[C@@H]2CC[C@]2(C)C(=O)CC[C@@H]32)C1` [Dehydroisoandosterone 3-acetate] the value was 96.3. Regarding `CO[C@@H]1[C@H](OC(=O)NC(=O)CCl)CC[C@]2(CO2)[C@H]1[C@@]1(C)O[C@@H]1CC=C(C)C`, the nuclei count came to 92.6. In the case of `Cc1onc(O)c1C[C@H](N)C(=O)O`, the nuclei count was 102. For `CCC(=O)CCCCC[C@@H]1NC(=O)[C@H]2CCCCN2C(=O)[C@H]([C@@H](C)CC)NC(=O)[C@H](Cc2cn(OC)c3ccccc23)NC1=O` [Apicidin] the value was 54.1 ± 37. For `CN(C(=O)Cc1ccccc1)C(CN1CCCC1)c1ccccc1` (stereo unspecified) [N-MPPP Hydrochloride] the value was 87.9; for `CN[C@@H]1C[C@H]2O[C@@](C)([C@@H]1OC)n1c3ccccc3c3c4c(c5c6ccccc6n2c5c31)C(=O)NC4` [Staurosporine], 10.1; for `O=C1NC(=O)c2c1c1c3ccccc3n3c1c1c2c2ccccc2n1[C@H]1CC[C@@H]3O1`, 60.9. The value for `O=C1CN=C(c2cccc(Br)c2)c2oc3ccccc3c2N1` was 78.5; that for `Clc1ccccc1C(c1ccccc1)(c1ccccc1)n1cccn1` was 102; that for `CC(C)(c1ccc(OCC2CO2)cc1)c1ccc(OCC2CO2)cc1` (stereo unspecified) was 86.6 ± 6.1. Compound `CCN1C[C@]2(COC(=O)c3ccccc3N3C(=O)C[C@H](C)C3=O)CC[C@H](OC)[C@@]34[C@@H]5C[C@H]6[C@H](OC)[C@@H]5[C@](O)(C[C@@H]6OC)[C@](O)([C@@H](OC)[C@H]23)[C@@H]14` [Methyllycaconitine citrate] returned a nuclei count of 109.

Take `CC(=O)N1CC[N+](C)(C)CC1` [4-Acetyl-1,1-dimethylpiperazinium iodide]: the nuclei count came out at 103. For `COc1cc([C@@H]2c3cc4c(cc3[C@H](O)[C@H]3COC(=O)[C@H]23)OCO4)cc(OC)c1OC` [Podophyllotoxin], the nuclei count stood at 15.6. The value for `CC(C(=O)OC1CC2CCC(C1)N2C)c1ccc(Br)cc1` (stereo unspecified) [PG-9 maleate] was 98.8.

Compound `O=C1Nc2cc(Cl)c(Cl)cc2N2CCNCC12` (stereo unspecified) came in with a nuclei count of 95.9. The value for `CC12NC(Cc3ccccc31)c1ccccc12` (single isomer, unassigned; (+)) [(+)-MK 801 maleate] was 94.2; that for `O=C(CCCN1CCC2(CC1)C(=O)N(Cc1cccc(F)c1)CN2c1ccccc1)c1ccc(F)cc1` [3'-Fluorobenzylspiperone maleate] was 29.4; that for `COc1ccc(C[C@H]2NC[C@H](O)[C@H]2OC(C)=O)cc1` [Anisomycin] was 12.5 ± 8.3. The compound `CC(C)n1cnc2c(C(=O)N[C@H]3CN4CCC3CC4)cc(Cl)cc21` showed a nuclei count of 96.2.

Turning to `CCCCC/C=C\C/C=C\C/C=C\C/C=C\CCCC(=O)Nc1ccc(O)cc1`, the nuclei count came to 97. For `COc1cc2c(cc1O)C(CCc1ccc(Cl)cc1)N(C)CC2` (stereo unspecified) the value was 104. For `CC1(C)CCCC(C)(C)N1[O]` the value was 91.7. The value for `CC(C)(Cc1c[nH]c2ccc(Cl)cc12)NCCOc1ccccc1OCC1CC1` was 11.3; that for `N#CC(C#N)=Cc1ccc(O)cc1` [Tyrphostin 8] was 102; that for `COc1ccc(C(=O)c2c(C)n(CCN3CCOCC3)c3cc(I)ccc23)cc1` was 80.

`C[CH2][Hg][S]c1ccccc1C(=O)[O-].[Na+]` [Thimerosal] came in with a nuclei count of 5.97. For `CC(=O)C1=C(O)[C@@H]2[C@H]3c4c[nH]c5cccc(c45)C[C@H]3C(C)(C)N2C1=O` [Cyclopiazonic Acid] the value was 90.3; for `CC(=O)C1=C(O)[C@@H]2[C@H]3c4c[nH]c5cccc(c45)C[C@H]3C(C)(C)N2C1=O` [Cyclopiazonic acid], 75.5; for `CC(C)(O)[C@H]1O[C@H]2CC[C@@]3(C)[C@@](O)(CC[C@H]4Cc5c([nH]c6ccccc56)[C@@]43C)C2=CC1=O` [Paxilline], 91.2 ± 11.

On to `CN1C(=O)[C@]23CC4=CC=C[C@H](O)[C@H]4N2C(=O)[C@@]1(CO)SS3` [Gliotoxin], for which the nuclei count amounted to 36.

The compound `Cc1ccc(C[N+](C)(C)C)o1` [5-Methylfurmethiodide] yielded a nuclei count of 91.6.

These data come from the supplement of paper PMC8183993.
